# Experimental data from PubChem BioAssay AID686978 (National Center for Advancing Translational Sciences (NCATS), 2013).
# About 64,000 (15%) of roughly 420,000 compounds were called active. Not shown: some 27% with an inconclusive outcome. The call rests on the fitted dose curve; in most records, active means well fitted inhibition curve with a large enough effect; inconclusive means small, poorly fitted or top-dose-only effect; inactive means flat fitted curve, though single readings scatter. A selection follows.
# Assay: qHTS for Inhibitors of human tyrosyl-DNA phosphodiesterase 1 (TDP1): qHTS in cells in absence of CPT; further: nearly all actives have a fitted effect of over 55% in size
# Conditions: DT40 Tdp1-/- hTDP1 cells, no CPT, ATP luminescence, 48 h; activity change, negative = growth inhibition: at 46.2 µM (top of the series)
# In short: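 Seeded 400 DT40-hTDP1 cells/well (vehicle DMSO, no 20 nM CPT); pinned compounds; ≥48 hr at 37 °C; CellTiter-Glo luminescence as viability measure.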
# On the % scale 0 is the no-effect control and ±100 the full control effect; potency means the concentration at half of the fitted maximal effect.
SMILES,"activity change, negative = growth inhibition",Potency
CCc1ccc(C(=O)COC(=O)c2ccco2)cc1,13.7% (inactive),–
COC(=O)c1cc(Oc2ccc(S(=O)(=O)N3CCOCC3)cc2[N+](=O)[O-])cc(C(=O)OC)c1,-27.7% (inactive),–
CSc1ccccc1NC(=O)CCS(=O)(=O)c1nc(-c2cccs2)cc(C(F)(F)F)n1,–,11.6 µM (active)
COc1ccc(NC(=O)CCCc2nnc3n(CCC(C)C)c(=O)c4sccc4n23)c(OC)c1,-34.1% (inactive),–
CC[C@]12c3[nH]c4cc(CCC(=O)N(C)C)ccc4c3CCN1C(=O)[C@@H](CC(=O)NCc1ccco1)C[C@@H]2C(=O)N1CCN(C(=O)c2ccco2)CC1,-10.2% (inactive),–
COc1cc(CCC(=O)Nc2ccncc2Cl)cc(OC)c1OC,-14.5% (inactive),–
O=C(CNC(=O)c1cc2c(s1)CCC2)Nc1ccccc1Br,-25.6% (inactive),–
CC(C)C(=O)Nc1ccc(C(=O)NNC(=O)c2cccs2)cc1,5.71% (inactive),–
O=C(c1ccco1)N1CCN(C(=O)C2CC(c3ccc(F)cc3)=NO2)CC1 (stereo not drawn),8.49% (inactive),–
CCc1nccn1CCC(=O)N1CCCC(N2CCN(c3ccccc3F)CC2)C1 (stereo not drawn),-2.17% (inactive),–
CCN(CC)C(=O)CSc1nc2ccsc2c(=O)n1Cc1ccccc1Cl,–,23.1 µM (active)
CCCCNC(=O)C1(c2ccc(OC)cc2)CCOCC1,5.04% (inactive),–
O=C(CCCN1C(=O)c2ccccc2C1=O)Oc1ccc(Cl)cc1,-8% (inactive),–
CN(CC(=O)NCCc1ccc(S(N)(=O)=O)cc1)CC(=O)Nc1ccc(Cl)cc1,-18% (inactive),–
COc1ccccc1C(=O)NC(CCSC)C(=O)N1CCN(C/C=C/c2ccccc2)CC1 (stereo not drawn),–,20.6 µM (active)
N#Cc1ccc(-c2cccs2)nc1SCc1ccc(Br)cc1,-9.03% (inactive),–
Cc1ccc2nc(C)c3c(c2c1)N(c1ccccc1)CC3,–,13 µM (active)
CCc1nnc(NS(=O)(=O)c2ccc(NC(=S)NC(=O)c3cccs3)cc2)s1,-17.6% (inactive),–
O=C(CN1C(=O)NC2(CCOc3ccccc32)C1=O)Nc1cccc([N+](=O)[O-])c1 (stereo not drawn),–,20.6 µM (active)
Brc1ccc(-c2n(-c3ccccn3)c3ccccc3[n+]2-c2ccccn2)cc1,–,13 µM (active)
Cc1cc(C)cc(NS(=O)(=O)c2ccc3[nH]cc(C(=O)N4CCCCC4)c(=O)c3c2)c1,-20% (inactive),–
COc1ccc2c(c1)c1ncn(Cc3ccccn3)c(=O)c1n2C,4.45% (inactive),–
Cc1cc(NC(=O)CSc2nc3ccccc3n2CC(C)C)no1,-4.04% (inactive),–
O=C(O)c1cc(S(=O)(=O)N(Cc2ccccc2)c2cccc(C(F)(F)F)c2)ccc1Cl,3.29% (inactive),–
CSc1ccccc1C(=O)OCC(=O)N1CCN(C(C)=O)CC1,3.66% (inactive),–
COc1ccccc1CNS(=O)(=O)c1c(C)[nH]c(C)c1C(=O)N1CCCCC1,-7.77% (inactive),–

SMILES,"activity change, negative = growth inhibition",Potency
Cc1cccnc1NC(=O)Cn1c(=O)oc2ccccc21,0.103% (inactive),–
CC(Oc1cccc(Cl)c1)C(=O)Nc1ccc(S(=O)(=O)Nc2ncccn2)cc1 (stereo not drawn),-0.0684% (inactive),–
Cc1cc(C)cc(NC(=O)CSCc2cnn(-c3ccccc3)c2-n2cccc2)c1,–,10.3 µM (active)
Cc1cc(NC(=O)CSc2nc(C(C)C)nc3sc4c(c23)CCC(C)C4)no1 (stereo not drawn),–,23.1 µM (active)
CSc1nc(-c2ccccc2)nc(C(Cl)Cl)n1,–,2.31 µM (active)
CC(=O)N(O)CCCCCNC(=O)CCC(=O)N(O)CCCCCNC(=O)CCC(=O)N(O)CCCCCNC(=O)CCC(=O)O,-5.15% (inactive),–
CCCCCn1c(CCNC(=O)c2ccc(F)cc2)nc2ccccc21,–,18.4 µM (active)
O=C(CSCc1ccc([N+](=O)[O-])cc1)Nc1cccc(C(=O)Nc2ccccc2C(=O)O)c1,-1.66% (inactive),–
Cc1cnc(NC(=O)CSc2nnc(C)s2)s1,7.27% (inactive),–
CCOc1cc(NS(=O)(=O)c2ccc(OC)cc2)c(OCC)cc1NC(C)=O,-14.7% (inactive),–
Cc1nc2sc(C(c3ccco3)N3CCC4(CC3)OCCO4)c(O)n2n1 (stereo not drawn),1.96% (inactive),–
CC1=C(C)CC(C(=O)NC(C)CCc2ccccc2)C(C(=O)O)C1 (stereo not drawn),-0.273% (inactive),–
Cc1ccc(C(CNC(=O)Nc2cccc(C)c2)N2CCN(C)CC2)cc1 (stereo not drawn),-0.589% (inactive),–
CN(C)CCNC(=O)/C(=C/c1cccc([N+](=O)[O-])c1)NC(=O)c1ccccc1,2.73% (inactive),–
Clc1ccc(C2CC(c3cccs3)n3ncnc3N2)cc1Cl (stereo not drawn),-22% (inactive),–
COc1ccc(F)cc1S(=O)(=O)NCC(c1ccc2c(c1)OCO2)N1CCN(C)CC1 (stereo not drawn),-17.7% (inactive),–
C[C@@H]1NC(=O)[C@@]2(C)[C@@H](c3ccccc3)[C@H]3COc4ccccc4[C@@H]3N2C1=O,-4.21% (inactive),–
CC(=NNC(=O)c1ccc2nc[nH]c2c1)c1ccc(Br)cc1,-25.5% (inactive),–
O=C(c1ccc(Br)o1)N1CCN(CCOc2ccccc2)CC1,-31% (inactive),–
COc1ccc2c(C)c(CCC(=O)NC3CC3)c(=O)oc2c1C,–,16.4 µM (active)
COc1cccc(/C=C/c2ccc3ccccc3n2)c1OC(C)=O,–,16.4 µM (active)
CC(C)OCCCNC(=O)C1CC(=O)N(C2CCCCCCC2)C1 (stereo not drawn),-2.8% (inactive),–
CC1CSc2nnc(CCc3ccccc3)n21 (stereo not drawn),-11.6% (inactive),–
CC1=NNC(=O)C1CCC(=O)N/N=C\c1cccc(Cl)c1 (stereo not drawn),6.28% (inactive),–
O=c1c2ccccc2nc(CSc2nnnn2-c2ccccc2)n1-c1ccccc1,-16.9% (inactive),–
C=CCOC(=O)c1ccccc1C(=O)OCC=C,-12.2% (inactive),–

SMILES,"activity change, negative = growth inhibition",Potency
Cc1ccc(O)c(NC(=O)COc2cc(C)ccc2C)c1,-27.4% (inactive),–
CC1(C)CC(=O)c2cc(OCC(=O)NCC3CCCO3)ccc2O1 (stereo not drawn),-13.3% (inactive),–
Cc1ccc(-c2ccc(CCC(=O)O)n2-c2ccc(C(N)=O)cc2)cc1,-15.2% (inactive),–
COc1ccc(NS(=O)(=O)c2ccc(C)c(C(=O)NNC(=O)c3csc(N4CCOCC4)n3)c2)cc1,-14% (inactive),–
CCOc1ccc2nc(N3CCCC(C(=O)Nc4cc(C)ccc4C)C3)sc2c1 (stereo not drawn),–,18.4 µM (active)
CC1CCN(C(=O)Cn2cc(C(=O)c3ccco3)c3ccccc32)CC1,-5.83% (inactive),–
Cc1cc(NC(=O)CS(=O)(=O)c2cn(C)c3ccccc23)no1,-17.2% (inactive),–
O=C(CNS(=O)(=O)c1ccc(Br)s1)NCc1ccc2c(c1)OCO2,-10.7% (inactive),–
COc1ccc(C/C(C)=N/NC(=O)c2ccncc2)cc1,10.6% (inactive),–
Cc1sc2nc(SCCO)n(-c3ccccc3)c(=O)c2c1C,–,13 µM (active)
O=C(CSc1n[nH]c(=O)n1-c1ccccc1)Nc1ccccc1C(F)(F)F,10.9% (inactive),–
Cc1cc(C)c(NC(=O)CS(=O)CC(=O)Nc2cccnc2)c(C)c1 (stereo not drawn),0.606% (inactive),–
CS(=O)(=O)N1CCC(C(=O)N2CCN(c3ccccc3)CC2)CC1,-8.27% (inactive),–
C=CC(COCc1ccccc1)N(Cc1ccccc1)S(=O)(=O)c1ccccc1Br (stereo not drawn),–,16.4 µM (active)
CC(C)CC(N=C1NC(C)(C)Cc2ccccc21)C(=O)O (stereo not drawn),0.347% (inactive),–
CC1CC2=C(CC1/C=N/NC(N)=S)C(C)(C)CCC2 (stereo not drawn),–,3.26 µM (active)
CCC(CC)c1nnc(NS(=O)(=O)Cc2ccccc2)s1,-0.792% (inactive),–
O=c1cnnc(Nc2ccccc2F)[nH]1,-37.5% (inactive),–
COc1ccccc1CC(=O)Nc1ccc([N+](=O)[O-])cc1OC,-0.609% (inactive),–
Cc1c(OC(C)C(=O)N[C@@H](Cc2ccccc2)C(=O)O)ccc2c3c(c(=O)oc12)CCCC3 (stereo partly drawn),2.69% (inactive),–
O=C(CN(C(=O)c1csnn1)c1cccc(F)c1)NCc1ccc(F)cc1,-2.72% (inactive),–
Cn1c(=O)c2c(nc(NCCNC(=O)c3ccco3)n2Cc2ccccc2F)n(C)c1=O,–,18.4 µM (active)
CC(C)n1c(SCC(=O)Nc2ccccc2N2CCCCC2)nc2c1c(=O)n(C)c(=O)n2C,–,23.1 µM (active)
COc1ccc(C2=NN(C(=O)CCC(=O)O)C(c3cccs3)C2)cc1OC (stereo not drawn),-3.18% (inactive),–
CCOc1ccc(/C(O)=C2/C(=O)C(=O)N(Cc3cccnc3)C2c2ccc(N(C)C)cc2)c(C)c1 (stereo not drawn),0.155% (inactive),–
CCOC(=O)c1c(C)nn(-c2ncccc2NC(=O)CCC(=O)O)c1C,-16.1% (inactive),–

SMILES,"activity change, negative = growth inhibition",Potency
CCC(C)CN1C(=O)CN(S(C)(=O)=O)CC1(C)C(=O)Nc1ccc2c(c1)OCCO2 (stereo not drawn),-8.04% (inactive),–
N#Cc1nc(COc2ccc(Cl)cc2)oc1N1CCCC1,-27.1% (inactive),–
CC(=O)Nc1cccc(NC(=O)CSc2nccn2Cc2ccc(F)cc2)c1,10.9% (inactive),–
COc1cc(OC)cc(C(=O)NCC(=O)N2CCCCCCC2)c1,3.53% (inactive),–
COCCCn1c(=O)/c(=C/c2ccccc2OC(C)C)s/c1=C(\C#N)C(=O)Nc1ccc(C(=O)O)cc1,–,20.6 µM (active)
COc1ccc(-c2ccc(=O)n(CC(=O)Nc3ccc(Br)cc3F)n2)cc1,-9.62% (inactive),–
CCOc1ccc2cc(C#N)c(SCC(=O)OC)nc2c1,-16.1% (inactive),–
CCN(CC)CCNC(=O)c1ccc(NS(=O)(=O)c2ccc3c(c2)OCCO3)cc1,1.9% (inactive),–
Cc1ccc(NC(=O)c2ccccn2)cc1S(=O)(=O)N1CCOCC1,-6.82% (inactive),–
Cn1c(SCC(=O)N2CCOCC2)nnc1-c1ccc(NC(=O)c2ccccc2F)cc1,-14.2% (inactive),–
Cc1ccc2c(c1)nnc1nnc(SCC(=O)O)n12,-18% (inactive),–
CC(=O)N1CCc2c(sc(NC(=O)CCS(=O)(=O)c3ccc(C)cc3)c2C(N)=O)C1,-30.7% (inactive),–
Cc1cc(NS(=O)(=O)c2ccc3oc(=O)c4ncn(C)c4c3c2)ccc1Br,-13% (inactive),–
COc1ccc(Cl)cc1NC(=O)c1oc(C)nc1C,-4.86% (inactive),–
Cc1ccc(NC(=O)Nc2cc(-c3ccccc3)nn2C)cc1Cl,–,20.6 µM (active)
Cc1ccc(NC(=O)c2cc3cc(C)ccc3n2C)cc1,-21.4% (inactive),–
COc1ccccc1NC(=O)C1=C(C)Nc2ncnn2C1c1sccc1C (stereo not drawn),-1.49% (inactive),–
Cc1[nH]c2ccccc2c1C(=O)C(=O)N(C)c1ccccc1,-24.6% (inactive),–
Cc1ccc(OCC(=O)NCCCNC(=O)c2ccco2)cc1C,-5.67% (inactive),–
CCOc1ccc(CC(=O)Nc2ccc(S(=O)(=O)Nc3cc(C)on3)cc2)cc1OCC,1.83% (inactive),–
C=CCn1c(CNC(=O)c2ccco2)nnc1SCC(=O)c1ccc(OC)cc1,-17.9% (inactive),–
CS(=O)(=O)N1CCCCC1c1cc(C(=O)NCc2ccccc2)no1 (stereo not drawn),4.99% (inactive),–
O=C(Nc1c(C(=O)N2CCN(c3ccc(F)cc3)CC2)oc2ccccc12)c1ccco1,–,18.4 µM (active)
COc1ccccc1NC(=O)CSc1nnc(C)n1CC1CCCO1 (stereo not drawn),-4.72% (inactive),–
COc1ccc(F)cc1C(=O)C1CCCN(C(=O)CCc2ccccn2)C1 (stereo not drawn),–,18.4 µM (active)
